Screening data deposited in PubChem by National Center for Advancing Translational Sciences (NCATS).
The sample as a whole holds a higher share of hits than the screen did.
RORg inh = inhibitors of mouse ROR gamma transcriptional activity; P51450; Drosophila S2 Gal4-RORgamma UAS-luciferase reporter, 20 h; Potency, µM (titrated, usually from 53.6 µM), most hits filed as inhibitors; 310,000 compounds, 5.4% hits; AID 2551; further: nearly all actives have a fitted effect of over 60% in size
Target sequence (P51450 whole entry, looked up, the tested form may be a part): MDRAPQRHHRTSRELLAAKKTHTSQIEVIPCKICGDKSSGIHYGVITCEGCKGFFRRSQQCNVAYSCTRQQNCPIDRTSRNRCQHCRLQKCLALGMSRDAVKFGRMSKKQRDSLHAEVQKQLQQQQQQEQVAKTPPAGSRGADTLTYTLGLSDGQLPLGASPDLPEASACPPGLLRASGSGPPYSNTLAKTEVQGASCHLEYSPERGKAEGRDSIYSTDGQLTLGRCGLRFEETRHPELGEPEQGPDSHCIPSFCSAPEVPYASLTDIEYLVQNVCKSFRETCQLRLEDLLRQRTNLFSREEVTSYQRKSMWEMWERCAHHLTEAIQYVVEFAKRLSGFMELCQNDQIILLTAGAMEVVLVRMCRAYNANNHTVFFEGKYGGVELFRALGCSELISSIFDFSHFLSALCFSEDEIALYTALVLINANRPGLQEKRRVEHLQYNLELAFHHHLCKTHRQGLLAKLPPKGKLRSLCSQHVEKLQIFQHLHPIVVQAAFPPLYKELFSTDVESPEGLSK
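Stable Schneider cell line, Gal4 DNA-binding domain fused to ROR gamma, UAS-luciferase. Cmpd 1 hr RT → CuSO4 700 uM final → 20 hr RT → luciferase reagent 10 min → luminescence.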
Giardia kill = Giardia lamblia killing. 340,000 compounds, 0.15% hits. Giardia lamblia trophozoite viability. activity change, % at 7.66 µM, hits read low; in the data active means activity change below about -80%; inconclusive means between about -30% and that limit;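 further: parasites exposed to compound for two days anaerobically before the ATP read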
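Each well holds 100 Giardia trophozoites and compound. After two days (48 hrs) at 37 deg C in anaerobic conditions, ATP is quantified by luminescence.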
ERG Ets-DNA blk = inhibitors of human ERG Ets domain-DNA interaction; fluorescence polarization, His-ERG Ets domain / labelled DNA; 370,000 compounds, 0.028% hits; Potency, µM (top dose mostly 76.9 µM), most hits filed as inhibitors; active means well fitted inhibition curve with a large enough effect in the polarisation, with a control signal flat; inconclusive means small, poorly fitted or top-dose-only effect, or effect the other way, or a change in a side signal; inactive means no such curve, though single readings can be large or run the other way; the % refers to the polarisation;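 further: polarization taken with two DNA probes labelled with fluorescein and Texas red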
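His-tagged ERG Ets domain (1 uM in the protein solution; 300mM KCl, 50mM Tris-HCl, 1mM EDTA, 1mM DTT, pH 7.5) received compound, then a probe mix of 5 nM fluorescein-DNA and 100nM Texas-615-DNA. Fluorescence polarization was read for both dyes.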
a7 integrin act = activates integrin-mediated alleviation for muscular dystrophy | Potency, µM (titrated, usually from 38.3 µM), usual class: activators | AID 624291 | 350,000 compounds, 0.064% hits | alpha7betagal myoblasts, beta-gal FDG fluorescence, 48 h; further: nearly all actives have a fitted effect of over 60% in size
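Alpha7betagal+/- myoblasts (passage 13) were plated 16-24 hr, then exposed to compounds (1:260 dilution of DMSO stock) for 48 hours at 37C. After MPER lysis, β-galactosidase reporter activity was read as FDG fluorescence (ex 480/em 540) after 30 minutes.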
VP16 counter = inhibits Gal4-VP16 luciferase reporter, ROR gamma counter-screen; Drosophila S2 Gal4-VP16 UAS-luciferase, luminescence, 20 h; Potency, µM (doses to about 53.6 µM), most hits filed as inhibitors; 310,000 compounds, 3.5% hits; AID 2546;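 further: Gal4-VP16 expression switched on by copper sulfate through the metallothionein promoter; nearly all actives have a fitted effect of over 50% in size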
Numbers stand for hits; n = inactive; u = inconclusive; x = not tested or not shown; [ ] = another dose, or the depositor's remark. Unless noted, the call rests on the fitted dose curve; in most records, active means well fitted curve in the direction sought with a large enough effect; inconclusive means small, poorly fitted or top-dose-only effect, or another doubt; inactive means no such curve, though single readings can be large; an effect the other way counts as inactive or inconclusive.

SMILES	RORg inh	Giardia kill	ERG Ets-DNA blk	a7 integrin act	VP16 counter
CC1CCCCN1c1nc(-c2ccncc2)nc2ccccc12 (centres undefined)	11.2µM	n	n	n	n
CCC1(C)Cc2c(sc3nc(SC)[nH]c(=S)c23)CO1 (centres undefined)	u	n	n	n	6.3µM
COc1ccc(OC)c(Nc2nc(NCCCN(C)C)nc(N)c2[N+](=O)[O-])c1	10µM	n	n	n	10µM
CCOc1ccc2nc(N(Cc3cccnc3)C(=O)c3ccc4c(c3)OCCO4)sc2c1	x	x	n	x	x
O=C(Nc1ccc(C(=O)NC2CCCCC2)cc1)c1cccnc1	n	n	n	n	n
CC1=C(c2ccc(C)c(C)c2)S(=O)(=O)N=C1N1CCC(C(=O)Nc2cccc(F)c2)CC1	x	x	n	x	x
CCC(=O)N/N=C/c1ccc(-c2ccc([N+](=O)[O-])cc2)o1	n	n	n	n	n
O=C(Nc1ccc2c(c1)OCO2)Nc1ccc2c(c1)OCO2	n	n	n	n	n
COc1ccc(C(CCNCc2ccc(OC(C)C)cc2)C(C)C)cc1 (centres undefined)	13µM	n	n	n	u
Cc1ccc(-c2nnc(NC(=O)C3=COCCO3)o2)c(C)c1	x	n	n	u	x
O=C(/C=C/c1ccccc1)c1cccs1	22µM	x	x	x	n
CC(C)NS(=O)(=O)c1ccc(NC(=S)NC(=O)c2ccc(-c3ccccc3)cc2)cc1	7.1µM	n	n	n	u
CCc1ccc(NC(=S)NNC(=O)c2ccccc2OC(F)F)cc1	n	x	x	x	u
CCC(=O)Nc1ccc(Cl)c(NC(=S)NC(=O)c2cc3ccccc3o2)c1	u	n	n	n	3.5µM
Oc1cccc2c(NC(=S)Nc3ccc(SC(F)F)cc3)cccc12	6.3µM	n	n	n	7.9µM
C#CCN(C[C@H]1[C@H](OC(=O)NC2CC2)[C@H](OC(=O)NC2CC2)C[C@@H](C(=O)OC)[C@H]1C(=O)OC)S(=O)(=O)c1ccc(C)cc1	x	x	x	n	x
Cc1nnsc1C(=O)NNS(=O)(=O)c1cc(C(F)(F)F)cc(C(F)(F)F)c1	11µM	n	n	n	n
CCOc1ccc(CC(=O)C2=C(N3CCOCC3)CC(C)(C)CC2=O)cc1OCC	n	n	n	n	n
CCN(CC)c1ccc(/C=N/NC(=S)NC)c(O)c1	0.79µM	n	n	n	1.8µM
CC(C)(C)OC(=O)NCc1ccc(NC(=O)c2nc[nH]c2C(=O)N[C@@H](Cc2ccccc2)C(=O)OCc2ccccc2)cc1	7.1µM	n	n	n	u
C/C(=N\NC(=O)c1cc(C)[nH]n1)c1cccs1	12.6µM	n	n	n	10µM
CCCCCCCCOC(=O)c1ccc(N)cc1	n	n	n	n	n
COc1cccc(/C=C/C(=O)c2cccc([N+](=O)[O-])c2)c1OC	u	u	n	n	n[10 µM]
N#CCCN(Cc1ccccc1)C(=S)Nc1ccc(F)cc1	n	n	n	n	n
CC(OC(=O)/C=C/c1ccc2ccccc2n1)C(=O)N(C)c1ccccc1 (centres undefined)	x	n	n	n	x
O=C(NNc1nc(Nc2ccccc2)nc(N2CCOCC2)n1)Nc1ccc(Cl)cc1	1.8µM	n	n	n	5.6µM
CSC(=S)N/N=C/c1ccc(N(C)C)cc1	0.25µM	n	n	n	2µM
CCS(=O)(=O)c1c([N+](=O)[O-])ncn1C	u	n	n	n	10µM
COc1ccc(C(C)C)cc1S(=O)(=O)NCc1ccccn1	13µM	n	n	n	n
